# Screening data deposited in PubChem BioAssay by National Center for Advancing Translational Sciences (NCATS).
# FLuc inh-1: Photinus pyralis luciferase inhibition | P08659 | purified P. pyralis luciferase, luminescence, biochemical | Potency, µM (series often up to 115 µM), actives largely listed as inhibitors | 2.5% of 76,000 active | AID 1347043; note: nearly all actives have a fitted effect of over 65% in size
#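 Inhibitors were tested against purified firefly luciferase in a biochemical, low-substrate format (both substrates at 10uM) and luminescence measured with a CCD imager.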
# GPT2 inhibitor: blocks human glutamate pyruvate transaminase 2 | 0.25% of 100,000 active | AID 1671188 | Q8TD30 | Potency, µM (highest dose often 57.7 µM), most hits filed as inhibitors | Recombinant GPT2, coupled pyruvate oxidase/HRP Amplex Red fluorescence; note: nearly all actives have a fitted effect of over 60% in size
# Target sequence (Q8TD30 whole entry, looked up): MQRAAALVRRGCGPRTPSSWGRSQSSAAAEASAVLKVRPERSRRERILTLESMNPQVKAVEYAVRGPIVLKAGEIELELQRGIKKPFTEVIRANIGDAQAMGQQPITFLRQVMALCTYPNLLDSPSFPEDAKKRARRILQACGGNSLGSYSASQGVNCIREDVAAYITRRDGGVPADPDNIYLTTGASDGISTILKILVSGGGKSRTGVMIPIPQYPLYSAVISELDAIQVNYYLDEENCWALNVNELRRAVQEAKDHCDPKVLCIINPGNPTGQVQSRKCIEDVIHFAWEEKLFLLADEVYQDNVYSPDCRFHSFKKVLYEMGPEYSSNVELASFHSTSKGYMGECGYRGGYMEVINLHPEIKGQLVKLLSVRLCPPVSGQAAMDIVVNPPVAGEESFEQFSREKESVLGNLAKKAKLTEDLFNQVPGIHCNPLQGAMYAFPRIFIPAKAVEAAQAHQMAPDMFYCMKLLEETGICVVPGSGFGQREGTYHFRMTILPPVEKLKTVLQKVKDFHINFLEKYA
#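 Fluorescence of coupled pyruvate oxidase/HRP/Amplex Red system (50uM Amplex, 30 min, dark) reports pyruvate formed by GPT2. Enzyme reaction: 10ng/uL GPT2, 2mM L-alanine, 250uM a-KG, 30 min room temperature, pH 7.5; 50uM AOA control.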
# NPR1 antag: human Npr1 receptor antagonism; P16066; HEK293 hNpr1 GloSensor cGMP, ANP-stimulated luminescence; Potency, µM (series often up to 46.3 µM), most hits filed as inhibitors; 1.6% of 76,000 active; AID 1347048; calls by dose curve; note: nearly all actives have a fitted effect of over 60% in size
#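 Compound pre-incubated 30 min at room temperature on GloSensor-loaded HEK293 cells stably carrying hNpr1 and the pGS-40F cGMP biosensor. Stimulation uses hNppA at 0.1 nM final; luminescence is taken at baseline and 20 min post-agonist.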
# HEK293 tox: kills HEK 293 cells | HEK 293 viability, ATP luminescence (CellTiter-Glo), 48-72 h | Potency, µM (titrated, usually from 115 µM), usual class: inhibitors | 6.6% of 94,000 active; note: nearly all actives have a fitted effect of over 60% in size
#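 ATP-coupled CellTiter-Glo luminescence served as viability read-out, recorded 10 min after reagent addition at room temperature. HEK 293 cells, 250 cells/well, had been incubated with pintool-transferred compound for 48 or 72 hr at 37 degree Celsius.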
# 3T3 cytotox: NIH 3T3 cell cytotoxicity. NIH 3T3 viability, CellTiter-Glo ATP luminescence, 48-72 h. Potency, µM (doses to about 96.7 µM), most hits filed as inhibitors. 4.3% of 94,000 active. AID 1345082; note: nearly all actives have a fitted effect of over 55% in size
#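 Cells were seeded at 400 per well, treated with pin-transferred compound, and kept 48 or 72 hr at 37 °C before CellTiter-Glo addition and luminescence imaging of cellular ATP.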
# FLuc SDR -ATP: firefly luciferase binding stabilization, ATP absent | 7.8% of 1,300 active | AID 1963318 | shares compounds with FLuc inh-1 | Potency, µM (highest dose often 32.7 µM), hits mostly activators | Purified FLuc-C-HiBiT, Nano-Glo HiBiT luminescence, no ATP; note: nearly all actives have a fitted effect of over 55% in size
# FLuc SDR ATP: binders stabilizing firefly luciferase, plus ATP | shares compounds with FLuc inh-1 | 8.7% of 1,300 active | Potency, µM (series often up to 32.7 µM), actives largely listed as activators | purified FLuc-C-HiBiT + ATP, HiBiT complementation luminescence | AID 1963319;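 note: signal reports ligand binding via conformational change of the enzyme rather than luciferase catalysis; nearly all actives have a fitted effect of over 55% in size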
# FLuc inh-2: blocks firefly luciferase enzymatic activity | shares compounds with FLuc inh-1 | purified FLuc-C-HiBiT enzyme, luciferin luminescence | Potency, µM (titrated, usually from 32.7 µM), actives largely listed as inhibitors | 42% of 1,300 active | AID 1963320; note: nearly all actives have a fitted effect of over 70% in size
# Hits are given with their value; 0 = inactive; ? = inconclusive; - = no result given; [ ] = another dose, or the depositor's remark. The list is not random: actives were taken first. Their share in the collection is about 10%. Unless noted, calls come from the whole dose curve; as a rule, active = well fitted curve in the direction sought with a large enough effect; inconclusive = small, poorly fitted or top-dose-only effect, or another doubt; inactive = no such curve, though single readings can be large; an effect the other way counts as inactive or inconclusive.
SMILES,FLuc inh-1,GPT2 inhibitor,NPR1 antag,HEK293 tox,3T3 cytotox,FLuc SDR -ATP,FLuc SDR ATP,FLuc inh-2
O=C(Cc1ccc(F)cc1)N1CCC2(CC1)Cc1ccccc1NC2=O,0,0,?,0,0,-,-,-
CCOC(=O)N1CCc2c(sc(NCc3cccc(F)c3)c2C(=O)Nc2ccc(OC)cc2OC)C1,-,-,-,-,-,0,?,2.5µM
Cc1ccc(-c2nc(C(=O)NC(C)c3ccc(F)cc3)no2)cc1 (stereo not given),?,0,0,?,0,-,-,-
COc1cc(OC)cc(C(=O)Nc2ccc(-c3nc4ccccc4s3)cc2C)c1,-,-,-,-,-,0,0,0
Cc1ncccc1C(=O)N1CCC(Oc2ccc(-c3noc(-c4ccccc4)n3)cc2)C1 (stereo not given),7.08µM,0,11.2µM,?,?,0,0,?
Cc1c(C(=O)Nc2ccc(C(=O)O)cc2)nnn1-c1ccccc1,-,-,-,-,-,7µM,0.078µM,0.078µM
N#Cc1cccc(NC(=O)N[C@H]2CO[C@H]3[C@@H]2OC[C@@H]3Nc2nccc(-c3cccc(F)c3)n2)c1,0,0,0,?,?,-,-,-
COc1ccc(-c2cc(C[C@@H]3CC[C@H](O)[C@@H](CN(C)C)O3)no2)cc1,?,0,0,0,0,-,-,-
CCN1c2cc(C(=O)Nc3ccc4c(c3)OCCO4)ccc2C(=O)N2CCCCC21 (stereo not given),11µM,0,0,?,25µM,0,?,9.9µM
COCCOc1ccc2c(n1)CCN(C(=O)COc1ccc(F)cc1)C2,0,0,0,0,0,-,-,-
Cc1ccc(C(=O)Nc2ccc(-c3nc4ccccc4s3)cc2C)cc1C,-,-,-,-,-,0,0,0
CN(C)C(=O)c1cccc2c1CCN2C(=O)Nc1ccc(F)cc1,12.6µM,0,0,0,0,0,6.24µM,3.94µM
COc1ccc(-c2ccc(C(=O)Nc3ccccc3Cl)cc2)nn1,-,-,-,?,0,-,-,-
Cc1cc(-c2nc3cc(F)ccc3s2)ccc1N,-,-,-,-,-,?,?,1.1µM
Cc1ccc2nc(-c3cccc(NC(=O)CSc4ccc(Cl)cc4)c3)oc2c1,-,-,-,-,-,0,0,?
Cc1noc(C)c1-c1cc2c(cc(C)n2C)c(NCCN(C)C)n1,0,?,0,?,?,-,-,-
Cn1ncc2c(C(=O)N3CCN(Cc4ccccc4)CC3)cc(-c3ccc([S+](C)(=O)[O-])cc3)nc21,-,0,-,0,?,-,-,-
Cc1ncc(C(=O)NCc2ccc3[nH]c(-c4ccccc4F)c(C)c3c2)c(C)n1,6.31µM,0[11.5 µM],7.94µM,?,?,0,0,7.85µM
COc1ccc(-c2cccc(C(=O)N3CCN(C(=O)c4ccccc4)CC3)c2)nn1,-,-,-,0,0,-,-,-
CCOc1ccc(-c2cn3nc(CC(C)C)sc3n2)cc1,-,-,-,-,-,0,0,5µM
O=C(CCC1CCN(C(=O)CCc2c[nH]c3ccccc23)CC1)NCc1cccnc1,0,0,0,0,0,-,-,-
Cc1ccc(C2=NC3(CCN(C(=O)c4cccc(N(C)C)c4)CC3)ON2)cc1,14.1µM,0,0,0,0,0,?,?
CN(Cc1ccc(N2CCNC2=O)cc1)CC1CCCN(CCc2ccc(F)cc2)C1 (stereo not given),0,0,0,?,?,-,-,-
C#CCNC(=O)C[C@@H]1C[C@@H](C(C)C)[C@H](CNC(=O)NC2CCCCC2)C=C1C,0,?,0,?,?,-,-,-
O=C(N1CCOCC1)N1CCC2(CC1)CC(c1cccc(C(F)(F)F)c1)=NO2,-,-,-,?,0,-,-,-
SMILES,FLuc inh-1,GPT2 inhibitor,NPR1 antag,HEK293 tox,3T3 cytotox,FLuc SDR -ATP,FLuc SDR ATP,FLuc inh-2
OCC1CN(c2ncccn2)CC12CCN(Cc1ccc3cc[nH]c3c1)CC2 (stereo not given),0,0,0,0,0,-,-,-
CC1CCN(c2ncnc3c2cnn3-c2ccc(F)cc2)CC1,-,-,-,-,-,0,0,11µM
COc1ccc2nc(NC(=O)Cn3nc4c(cc3=O)CCCC4)sc2c1,?,0,0,0,0,-,-,-
CN1CCOc2nc(-c3ccc(Oc4ccccc4)cc3)ncc2C1=O,4.5µM,0,25µM,?,?,0,0,?
O=C(O)c1cccc2c1CCN2C(=O)Nc1ccc(F)cc1,0.0079µM,0,0.316µM,8.91µM,?,11.1µM,0.0062µM,0.0035µM
CN1CCN(C(=O)CC2CCCN(c3cnn(CC4CC4)c(=O)c3)C2)CC1 (stereo not given),0,0,0,0,0,-,-,-
COc1ccccc1-c1ccnc(N[C@H]2CO[C@H]3[C@@H]2OC[C@@H]3NC(=O)Nc2cccc(C(F)(F)F)c2)n1,0,0,0,0,0,-,-,-
Cc1nnc2ccc(N3CCN(C(=O)c4ccccn4)CC3)nn12,-,-,-,0,0,-,-,-
Cc1ccc(NC(=O)Nc2ccc(C)n(CC(=O)NC(C)(C)C)c2=O)cc1,4µM,0,0,?,0,?,?,3.9µM
Cc1ccc(-c2cc(C(=O)NCCCc3ccccc3)c3cnn(C)c3n2)cc1,-,0,-,0,0,-,-,-
COc1cc(-c2onc(C)c2C(=O)NCCCc2ccccc2)cc(OC)c1OC,0,0,0,?,?,-,-,-
C#CCNC(=O)C1CCCCN1Cc1ccc(-c2cccs2)cc1 (stereo not given),-,0,-,?,?,-,-,-
Cn1cc(-c2cnc(Nc3ccc(N4CCOCC4)cc3)c3c2CCO3)cn1,3.98µM,?,0,?,?,?,?,14.3µM
CCOC(=O)c1ccc(NC(=O)N2Cc3[nH]cnc3C[C@H]2c2nc(-c3ccncc3)no2)cc1,0,0,0,0,?,-,-,-
CCC(C)NC(=O)Cn1c(C)ccc(NC(=O)Nc2ccc(C)cc2)c1=O (stereo not given),2µM,0,0,?,?,3.1µM,?,1.2µM
COc1nc2ccccc2nc1CCC(=O)N[C@H]1COC[C@H]1Cc1cc(C)no1,0,0[11.5 µM],0,0,0,-,-,-
CCOC(=O)N1CCc2c(sc(NCc3sccc3C)c2C(=O)Nc2ccc(OC)cc2OC)C1,-,-,-,-,-,0,?,5µM
COc1ccc(Nc2cnc3ccc(N4CCOCC4)nn23)cn1,0,?,0,?,?,-,-,-
COc1ccc(C(=O)NCC2Cc3cc(C)cc(-c4nc5ccccc5s4)c3O2)c(OC)c1OC (stereo not given),-,-,-,-,-,0,0,0
O=C(c1ccc2c(c1)OCO2)N1CCCC(n2cc(-c3nc(C4CC4)no3)nn2)C1 (stereo not given),0,0,0,?,?,-,-,-
Fc1ccc(Nc2ncc(-c3cccnc3)c3c2OCC3)cc1,11.2µM,0,0,0,?,0,0,?
COc1cccc(CN2CCNc3cc(Nc4ccccc4)ncc3C2)c1,5.6µM,0,0,40µM,40µM,0,0,?
COc1cccc(CN2CCc3nc(Nc4ccc5c(c4)OCCO5)ncc3C2)c1,-,-,-,-,-,0,0,?
COc1cccc(Nc2ccc(CN3CCC(C)(NC(C)=O)C3)cc2)c1 (stereo not given),3.98µM,0,?,?,89.1µM,0,0,?
